Compounds with a hit are over-represented: about 4.1% of the library has one in this group of screens.
aSyn 5UTR inh = MLPCN primary screen, SNCA 5' untranslated region; alpha-synuclein 5'UTR reporter, inhibitor activity; inhibition, % (tested at 7.5 µM); 300,000 tested, 0.82% active; AID 1813; in the data active = inhibition above about 60%;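 note: H4 neuroglioblastoma cells stably carrying SNCA 5'UTR luciferase fusion; 0% = DMSO wells and 100% = positive control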
Mdm2-MdmX inh = disrupts the human Mdm2-MdmX interaction; SaOS-2 split-luciferase Mdm2/MdmX complementation, luminescence; 330,000 tested, 3% active; AID 485346; inhibition, % at 8 µM; O15151+Q00987;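 active = inhibition of at least 50% at 8 µM in the primary screen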
Target sequence (O15151 whole entry, looked up): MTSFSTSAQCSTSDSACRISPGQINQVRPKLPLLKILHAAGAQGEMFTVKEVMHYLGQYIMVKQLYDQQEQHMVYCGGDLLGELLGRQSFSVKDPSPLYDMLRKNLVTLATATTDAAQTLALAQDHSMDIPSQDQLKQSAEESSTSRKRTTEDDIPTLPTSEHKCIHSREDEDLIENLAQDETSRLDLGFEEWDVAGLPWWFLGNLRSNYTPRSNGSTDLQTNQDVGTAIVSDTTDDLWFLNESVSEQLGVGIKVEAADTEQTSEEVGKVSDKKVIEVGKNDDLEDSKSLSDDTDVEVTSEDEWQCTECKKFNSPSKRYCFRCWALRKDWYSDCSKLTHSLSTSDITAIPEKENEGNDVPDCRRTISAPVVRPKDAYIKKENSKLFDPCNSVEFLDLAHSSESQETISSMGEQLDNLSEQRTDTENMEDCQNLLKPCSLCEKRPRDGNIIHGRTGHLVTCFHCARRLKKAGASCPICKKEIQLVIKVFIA
Target sequence (Q00987 whole entry, looked up): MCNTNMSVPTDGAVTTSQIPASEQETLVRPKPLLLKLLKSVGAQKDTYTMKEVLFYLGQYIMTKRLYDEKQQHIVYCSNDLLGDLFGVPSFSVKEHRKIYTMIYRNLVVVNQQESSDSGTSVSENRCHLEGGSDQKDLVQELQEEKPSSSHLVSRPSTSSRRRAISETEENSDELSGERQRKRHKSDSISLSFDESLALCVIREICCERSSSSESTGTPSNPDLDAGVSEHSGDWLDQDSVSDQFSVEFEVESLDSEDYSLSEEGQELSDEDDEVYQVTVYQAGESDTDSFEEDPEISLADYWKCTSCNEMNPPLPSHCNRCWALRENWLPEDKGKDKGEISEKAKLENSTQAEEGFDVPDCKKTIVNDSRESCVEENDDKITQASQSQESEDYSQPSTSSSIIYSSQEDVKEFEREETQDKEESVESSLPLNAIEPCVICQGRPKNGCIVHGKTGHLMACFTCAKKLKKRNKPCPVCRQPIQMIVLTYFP
Beta apoptosis = beta cell apoptosis inhibition | INS-1E cytokine-induced death, ATP luminescence, 48 h; percent of positive-control rescue, neutral wells zero | protection from apoptosis, % (concentration not given with the values) | AID 435005 | 300,000 tested, 0.8% active;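 active = Every replicate reaches about 75%, or at least half do and their mean reaches it too, limit read from the data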;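 note: 0% = cytokine-treated negative control wells and 100% = positive control rescue; higher means more ATP so stronger rescue from cytokine killing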
CSC inhib = cancer stem cell inhibition; inhibition, % at 7.5 µM; cancer stem cell-like cells viability, luminescence; 300,000 tested, 1.1% active; in the data active = inhibition above about 75%; tested in HMLE shEcad cells
Bfl-1 A1 inh = inhibitors of the anti-apoptotic protein A1, read as caspase activation; MEF A1-2A-BIM cells, Caspase-Glo 3/7 luminescence, 3 h; percent of clofoctol response, vehicle zero; AID 2462; 330,000 tested, 0.066% active; caspase activation, % (concentration not given with the values);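 active = over half of replicate activation scores above 10%, or exactly half above 10 with the replicate mean above 10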
Mdm2 MdmX conf = human Mdm2/MdmX binding inhibition, confirmed; shares compounds with Mdm2-MdmX inh; luminescent assay; inhibition, % at 8 µM; 10,000 tested, 55% active; AID 489028; in the data active = inhibition above about 40%
Full FLuc ctr = full-length luciferase inhibition in Mdm2/MdmX counter-screen; shares compounds with Mdm2-MdmX inh; SaOS-2 full-length luciferase counterscreen, luminescence; inhibition, % at 8 µM; 6,200 tested, 77% active; AID 504607;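 active = mean inhibition at 8 µM reaching about 37%, which flags the compound as non-specific, limit read from the data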;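 note: p53-null SaOS-2 cells with luciferase driven by a doxycycline-inducible promoter; compound on cells about two nights before reading with doxycycline added after day one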
An asterisk follows results filed as active.

How did Cc1ccc(C)c(OCCC(=O)OCc2csc(CC(=O)Nc3ccccc3C)n2)c1 do in these assays?
Mdm2-MdmX inh: 3.0

What do the screens show for `C=CCN1C(=O)/C(=C2/Sc3ccc(OC)cc3N2C)SC1=Nc1cccc(O)c1`?
aSyn 5UTR inh: 12.5; Mdm2-MdmX inh: 66.9*; Beta apoptosis: -7.0; CSC inhib: -0.6; Bfl-1 A1 inh: -0.5; Mdm2 MdmX conf: 29.0

How did N/C(=N\N=C/c1ccc(F)cc1)N/N=C\c1ccc(F)cc1 do in these assays?
aSyn 5UTR inh: -20.3; Mdm2-MdmX inh: 60.4*; Beta apoptosis: 7.8; CSC inhib: 77.3*; Bfl-1 A1 inh: 0.9; Mdm2 MdmX conf: 3.7

Results for CC(=O)c1ccc(N/N=C(/C(N)=O)C2=NC(C)(C)Cc3ccccc32)cc1 ?
aSyn 5UTR inh: inconclusive; Mdm2-MdmX inh: 63.1*; Beta apoptosis: 4.4; CSC inhib: 42.0; Bfl-1 A1 inh: -0.3; Mdm2 MdmX conf: 38.6; Full FLuc ctr: 63.4*

Results for CNC(C)C#Cc1c(-c2cc(OC)c(OC)c(OC)c2)noc1C (stereo not given) ?
aSyn 5UTR inh: -38.9; Mdm2-MdmX inh: 28.2; Beta apoptosis: -11.0; CSC inhib: 0.5; Bfl-1 A1 inh: -1.2

What do the screens show for `COc1ccc(N2CCN(C(=O)Cc3ccc(Cl)cc3)CC2)cc1`?
aSyn 5UTR inh: -13.6; Mdm2-MdmX inh: 13.9; CSC inhib: -4.8; Bfl-1 A1 inh: 0.4

Results for CCOc1cc(CNc2ccc3c(c2)OCCO3)cc(Br)c1OC ?
aSyn 5UTR inh: 95.4*; Mdm2-MdmX inh: 75.7*; Beta apoptosis: 17.3; CSC inhib: 78.3*; Bfl-1 A1 inh: -0.5; Mdm2 MdmX conf: 73.0*; Full FLuc ctr: 65.5*

How did S=C(NCCCN1CCOCC1)N(Cc1ccccc1)Cc1ccccc1 do in these assays?
aSyn 5UTR inh: -1.9; Mdm2-MdmX inh: -6.8; Beta apoptosis: 2.0; CSC inhib: 2.7; Bfl-1 A1 inh: 0.4

Results for O=C(CSc1nnc(-c2c[nH]c3ccccc23)o1)NCC1CCCO1 (stereo not given) ?
Mdm2-MdmX inh: 3.7; Beta apoptosis: -15.8; CSC inhib: -18.3; Bfl-1 A1 inh: 0.3

What do the screens show for `CC(C)(C)NC(=O)CCN(/N=C/c1ccccc1O)C1=NS(=O)(=O)c2ccccc21`?
aSyn 5UTR inh: 13.4; Mdm2-MdmX inh: -8.6; Beta apoptosis: -2.3; CSC inhib: -14.2; Bfl-1 A1 inh: 0.1

Results for CCCc1cc(-c2[nH]ncc2-c2ccc(C(=O)OCC)o2)c(O)cc1O ?
aSyn 5UTR inh: -19.4; Mdm2-MdmX inh: 56.2*; Beta apoptosis: 23.0; CSC inhib: 51.5; Bfl-1 A1 inh: -0.1; Mdm2 MdmX conf: 18.5

How did Clc1cccc(Cl)c1/C=N/Nc1c(Cl)cncc1Cl do in these assays?
aSyn 5UTR inh: -30.0; Mdm2-MdmX inh: 64.9*; Bfl-1 A1 inh: -0.4; Mdm2 MdmX conf: 64.2*; Full FLuc ctr: 22.0

Results for CC(C)c1onc(C(=O)N2CCN(c3ccccc3)CC2)c1[N+](=O)[O-] ?
aSyn 5UTR inh: -43.5; Mdm2-MdmX inh: 20.8; Beta apoptosis: -9.9; CSC inhib: -10.6; Bfl-1 A1 inh: 1.6

Results for CCC1CCCCN1CCCNC(=O)c1cc2c(=O)oc3ccc(C)cc3c2s1 (stereo not given) ?
aSyn 5UTR inh: 9.4; Mdm2-MdmX inh: 53.5*; Beta apoptosis: -2.2; CSC inhib: 13.4; Bfl-1 A1 inh: 0.1; Mdm2 MdmX conf: 2.8

What do the screens show for `O=[N+]([O-])c1ccc(-c2nc(NCc3ccccc3)c3ccccc3n2)cc1`?
aSyn 5UTR inh: 19.3; Mdm2-MdmX inh: 59.7*; Beta apoptosis: 12.8; CSC inhib: 20.9; Bfl-1 A1 inh: -0.2; Mdm2 MdmX conf: -4.5

What do the screens show for `O=C(Nc1ccc2c(c1)OCO2)C1CCN(C(=O)c2ccc([N+](=O)[O-])cc2)CC1`?
aSyn 5UTR inh: 3.5; Mdm2-MdmX inh: 19.4; Beta apoptosis: -1.9; CSC inhib: -6.4; Bfl-1 A1 inh: 1.5

Results for N#CC1=C(N)C(C#N)(C#N)C(c2cccnc2)C2CC(c3ccccc3)CC=C12 (stereo not given) ?
aSyn 5UTR inh: 9.8; Mdm2-MdmX inh: 62.0*; Beta apoptosis: -4.9; CSC inhib: 6.8; Bfl-1 A1 inh: 0.3; Mdm2 MdmX conf: 61.3*; Full FLuc ctr: 23.1
